The full list was thinned out, with hits kept by preference.
TTR transcr act: TTR transcription activation, primary screen | 92,000 compounds, 1.3% hits | SH-SY5Y TTR promoter Gaussia luciferase, luminescence; 100% = recombinant luciferase protein wells | activation, % at 16.7 µM;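 active means activation above the mean of all tested compounds plus 3 SD, cut at about 9.5% in these data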;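 further: cells exposed to compounds for one day before reading; 0% = median of all test compound wells on the plate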
HuH7 TTR inh: decreases TTR transcription in HuH7 cells in activator counter-screen. shares compounds with TTR transcr act. HuH7 TTR promoter-Gaussia luciferase reporter, luminescence. inhibition, % at 16.7 µM. 1,100 compounds, 4% hits. AID 1117279;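 active means average inhibition above the solvent-only control wells' mean plus 3 SD, cut at about 15% in these data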;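 further: 0% = cells with DMSO only and 100% = cells with inhibitor control FD; inhibitors lower well luminescence so higher value means more inhibition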
TTR up confirm: human TTR transcription activation, confirmation; shares compounds with TTR transcr act; 1,100 tested, under 10 active; AID 1117280; SHSY5Y TTR promoter Gaussia luciferase, luminescence; 100% = purified Lucia enzyme wells, no cells; activation, % at 16.7 µM;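 active means mean activation above a set limit taken from the earlier primary screen, cut at about 11% in these data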;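 further: 0% = DMSO-treated cells and 100% = recombinant Lucia luciferase without cells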
* = called active by the depositor.

SMILES	TTR transcr act	others
CCOC(=O)c1cnc2cc(-c3ccc(Br)cc3)nn2c1C	1.8
COC(=O)[C@]12C[C@H](CC(=O)NCc3ccc(C)o3)C(=O)N(Cc3ccco3)C1=C[C@H](COCc1ccccc1)O[C@@H]2C	0.7
COC(=O)c1ccc(NC(=O)C[n+]2ccccc2)cc1	10.2*	HuH7 TTR inh=-12.9;TTR up confirm=1.6
CCC(C#Cc1ccccc1)NCc1ccc(OC)cc1OC (centres undefined)	0.9
CC1(c2ccc(OC(F)F)cc2)NC(=O)N(CC(=O)Nc2ccc3c(c2)OCO3)C1=O (centres undefined)	-2.4
CN(CCc1ccccc1)C(=O)c1cccc(NC(=O)Cc2cccc(NC(=O)C3CCN(C(=O)C4CC4)CC3)c2)c1	0.1
CNC(=O)COC(=O)c1cc(=O)[nH]c2ccccc12	0.8
CCOC(=O)CCC(NC(=O)CCCCC(=O)NC(CCC(=O)OCC)C(=O)OCC)C(=O)OCC (centres undefined)	4.3
C=CCn1c(C)cc(C(=O)CSc2nc(N)cc(N)n2)c1C	1.9
Cn1nnnc1Sc1ncnc2scc(-c3cnc(N)nc3)c12	-0.2
CC(C)CNC(=O)OCc1cn(Cc2ccccc2C(F)(F)F)nn1	-0.2
COC(=O)C1CN(Cc2ccccc2)CCS(=O)(=O)N1Cc1cccc(Cl)c1 (centres undefined)	2.0
COC(=O)C1CN(Cc2ccc(OC)cc2)CCS(=O)(=O)N1Cc1cn(Cc2ccc(Cl)cc2)nn1 (centres undefined)	-0.6
CCN(CC)S(=O)(=O)c1cc(NS(=O)(=O)c2cccc(C(=O)O)c2)ccc1C	11.3*	HuH7 TTR inh=-9.2;TTR up confirm=0.4
Cn1c(=O)c2c(ncn2CC(=O)N2CCN(S(=O)(=O)c3ccc(F)cc3)CC2)n(C)c1=O	-1.4
CNC12CCc3cc(OC)c(OC)c(c31)-c1cc3c(cc1C2)OCO3 (centres undefined)	-0.2
CC(C)Cn1c(SC(C)C(=O)Nc2ccc(N3CCOCC3)cc2)nc2ccccc21 (centres undefined)	-1.6
Cc1ccc(C#N)c(SCc2cc3c(cc2Cl)OCO3)n1	6.5
CC(=NCc1ccccc1)C1=C(O)COC1=O	-4.0
Cc1ccccc1OCC(=O)NNC(=S)NC(=O)c1ccco1	0.8
CC(O)(c1ccc(F)c(F)c1)c1nc(-c2cccc(C(=O)O)c2)cs1 (centres undefined)	13.2*	HuH7 TTR inh=-35.2;TTR up confirm=-0.8
COC(=O)c1cccc(Cn2ccc3ccc(-c4ccc5ccn(Cc6cccc(C(=O)OC)c6)c5c4)cc32)c1	0.7
CCCC1CCC2(CC1)CCC2OC(=S)Nc1ccccc1Br (centres undefined)	0.8
CCC(=O)c1ccc(OCC(=O)N(C)CC(=O)Nc2cccc(F)c2)cc1	10.0*	HuH7 TTR inh=-13.5;TTR up confirm=-0.1
CC(O)(c1ccccc1)c1nc(-c2cccc(C(=O)O)c2)cs1 (centres undefined)	1.1
SMILES	TTR transcr act	others
Cn1cnnc1SCC(=O)Nc1ccc(F)cc1F	0.5
C[C@H]1C(=O)CC[C@@]23CCCN2C(=O)CCC[C@@H]13	0.9
COC(=O)[C@H](C)NC(=O)[C@@H]1CC=C[C@@H]2CCN(CCc3ccccc3)C(=O)[C@@H]21	-2.0
O=C(Cn1ccccc1=O)c1cccs1	17.3*	HuH7 TTR inh=-11.7;TTR up confirm=-0.6
O=C(NCCN1CCCC1)c1ccccc1Cl	0.1
COc1ccc(NS(=O)(=O)c2cccc(C(=O)O)c2)cc1	2.7
Cc1cccc(NC(=O)CSc2nnc(C)n2Cc2ccccc2)c1	5.7
CCOC(=O)[C@@]12CCC3=C1N(CCC3)C(=O)[C@H](CC(=O)N1CCC(c3ccccc3)CC1)C2	1.9
O=C(COC(=O)C1CC(=O)N(c2ccc3c(c2)OCCO3)C1)Nc1ccc2c(c1)CCC2 (centres undefined)	11.2*	HuH7 TTR inh=-12.5;TTR up confirm=2.7
COc1ccc(C2c3ccccc3NC3C2C(=O)N(Cc2ccc(OC)cc2OC)[C@H]3Cc2ccccc2)cc1 (some centres undefined)	0.3
CCCCCCCCN1C(=O)[C@@H](CC(=O)NCC2CCCCC2)C[C@@]2(C(=O)OC)C1=C[C@H](COCc1ccccc1)O[C@@H]2C	1.5
CCNc1nc(NC(C)CC)nc(Oc2ccc(OCC)nn2)n1 (centres undefined)	12.6*	HuH7 TTR inh=-9.3;TTR up confirm=0.3
Cn1cccc1/C=N/NC(=O)C(O)c1ccccc1 (centres undefined)	24.7*	HuH7 TTR inh=-13.2;TTR up confirm=1.9
COC(=O)[C@]12C[C@H](CC(=O)NCc3ccccc3)C(=O)N(Cc3ccc(Cl)cc3Cl)C1=C[C@H](C(C)C)O[C@@H]2C1CC1	-2.9
C=CCN1C(=O)[C@H](CC(=O)NCc2ccc(OC)c(OC)c2)[C@@]2(C(=O)OCC)CCCC=C12	0.0
CCCCCn1nnnc1C1(C)CN(S(C)(=O)=O)CC(=O)N1Cc1ccco1 (centres undefined)	0.4
O=C(CSCc1ccc(C(=O)O)cc1)Nc1ccc2ccccc2c1	0.8
COC(=O)[C@]1(CC(C)C)N[C@H](c2ccc(SC3CCCCC3)c(OC)c2)[C@@H]2C(=O)N(C)C(=O)[C@@H]21	0.1
CCOC(=O)[C@@]12CCC3=C1N(CCC3)C(=O)[C@H](CC(=O)NCCCCc1ccccc1)C2	-0.9
CCN1C(=NCCc2ccc([N+](=O)[O-])cc2)N[C@@H](c2ccccc2)[C@H](C(=O)OC)[C@H]1C	2.9
COC(=O)[C@]12C[C@H](CC(=O)N3CCN(C(=O)C4CC4)CC3)C(=O)N(Cc3ccc(Cl)cc3Cl)C1=C[C@H](C(C)C)O[C@@H]2C1CC1	-1.8
O=C(NC(=S)N1CCN(c2ccc(F)cc2)CC1)c1ccccc1	-1.0
CC(=NCCc1ccccc1)C1=C(O)COC1=O	12.7*	HuH7 TTR inh=-12.6;TTR up confirm=0.0
N#Cc1ccc(OCC(=O)N[C@@H](Cc2ccccc2)c2nc3ccccc3[nH]2)cc1	2.1
COC(=O)[C@@]12CCCCC3=C1N(CCC3)C(=O)[C@H]2CC(=O)NCCC(C)C	-0.2
SMILES	TTR transcr act	others
Cc1ccccc1NC(=O)C12CC3CCC1(C)C3(C)CO2 (centres undefined)	14.0*	HuH7 TTR inh=-14.5;TTR up confirm=0.0
CCOc1ccc(N(C(C)=O)c2nc(C)cc(C)c2C#N)cc1	19.3*	HuH7 TTR inh=-6.4;TTR up confirm=0.2
CN1C2=N[C@@H](c3cccc(C(F)(F)F)c3)CC(=O)N2/C(=C\c2ccccc2)[C@H]1c1ccccc1	-2.4
C[C@H]1[C@@H](NC(=O)c2cccc(N(C)C)c2)CC[C@@]23CCCN2C(=O)CCC[C@@H]13	-0.7
Cc1ccc(N2CCN(C(=O)c3cc(COc4c(C)cccc4C)on3)CC2)c(C)c1	0.9
CC(C)C[C@H](NC(=O)N1CC(=O)Nc2ccccc21)C(=O)N[C@H](Cc1c[nH]c2ccccc12)C(=O)O	1.6
C#CCNC(=O)C[C@H]1C[C@@]2(C(=O)OC)C(=C[C@H](C(C)C)O[C@@H]2C2CC2)N(Cc2ccc(Cl)cc2Cl)C1=O	2.4
COC(=O)c1ccccc1NC(=O)NC1CCCC1	15.0*	HuH7 TTR inh=-2.0;TTR up confirm=-0.6
O=C(CSc1nnc(CNC(=O)c2cccc(C(F)(F)F)c2)o1)NCc1ccco1	4.3
CCOc1ccc2nc(SCc3cccc(C)c3)nc(C)c2c1	0.8
CCn1c(=O)cc(OCC(=O)NCC2CCCO2)c2ccccc21 (centres undefined)	-1.8
O=C(Nc1sc2c(c1-c1nc3ccccc3s1)CCNC2)C(F)(F)F	-0.2
CCCCCCCOC(=O)C1=C(C)Nc2ncnn2C1c1cccs1 (centres undefined)	-1.9
O=C(Cn1[nH]c(=O)c2ccccc2c1=O)Nc1ccc(-c2nnc3n2CCCCC3)cc1	11.6*	HuH7 TTR inh=-15.3;TTR up confirm=1.1

Screens as filed in PubChem.
